Drawing on PubChem BioAssay AID588726 (The Scripps Research Institute Molecular Screening Center, 2011), this text covers inhibition for 90 molecules.

Each structure is given as a SMILES string. Hit rate of the full screen: of about 360,000 compounds, about 8,200 (2.3%) were called active. No stated cut-off is given here; in the data, active means inhibition above about 27%; inactive means the rest. For the sample, actives were picked, then their nearest neighbours and some compounds at random.

Chain of Fructose-bisphosphate aldolase (Mycobacterium tuberculosis (strain ATCC 25618 / H37Rv)) (P9WQA3 whole entry, looked up): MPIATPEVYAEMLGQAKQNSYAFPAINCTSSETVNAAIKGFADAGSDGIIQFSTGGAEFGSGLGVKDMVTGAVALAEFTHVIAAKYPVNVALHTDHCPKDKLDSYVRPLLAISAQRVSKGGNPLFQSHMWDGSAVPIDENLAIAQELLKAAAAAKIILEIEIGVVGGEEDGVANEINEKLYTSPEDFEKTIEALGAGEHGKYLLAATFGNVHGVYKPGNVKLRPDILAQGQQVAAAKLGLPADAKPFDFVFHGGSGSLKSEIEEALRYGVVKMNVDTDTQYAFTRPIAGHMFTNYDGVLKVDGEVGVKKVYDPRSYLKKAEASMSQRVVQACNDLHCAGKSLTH

The experiment has as its target Fructose-bisphosphate aldolase (Mycobacterium tuberculosis (strain ATCC 25618 / H37Rv)) (UniProt P9WQA3). Description: M. tuberculosis aldolase activity blockers – biochemical, fluorescence, strain H37Rv, primary screen (AID 588726).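 Further: 0% = vehicle and 100% = reference inhibitor.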 Conditions: purified M. tuberculosis FBA, fluorescence read-out, at 1 µM, hits give high values.
One may read the inhibition as the relative decrease from the control value, in per cent. As for `COc1ccc2c(c1)CCc1cn3ncc(C#N)c3nc1-2`, the inhibition was 522% [above what the read-out allows, likely interference] (active).

On to `CN(C)C(=O)N1CCNCC1`, for which the inhibition was 2.64% (inactive).

Take `CCN(C(=O)Cc1c(C(=O)O)n(CC)c2ccccc12)c1ccccc1C`: the inhibition was 0.97% (inactive). With `COC(=O)c1cn(C(=O)c2ccc(Cl)cc2)c2ccccc12`, the inhibition is -0.26% (inactive). Then `CC[C@]12c3[nH]c4cc(CCC(=O)N(C)C)ccc4c3CCN1C(=O)[C@@H](CC(=O)NCC13CC4CC(CC(C4)C1)C3)C[C@@H]2C(=O)N1CCN(C(=O)C2CC2)CC1`, with 0.95% (inactive).

For the molecule `Cc1ccccc1C(=O)N1CCC(C(=O)Nc2ccc(S(=O)(=O)N(C)C(C)C)cc2)CC1`, the inhibition is 1.27% (inactive).

As to `N#CC1(Nc2ccc(-c3ccc(Cl)cc3)cc2)CCCC1`, the inhibition is -1.27% (inactive). Take `CCCOc1ccc2c3c(c(=O)oc2c1OCCC)CCC3`: the inhibition is 16% (inactive). Under `CC(C)OC(=O)c1ccc(COc2ccc3ccc(=O)oc3c2)o1` stands 17.9% (inactive). As for `Cc1nnc(NC2=NCCCCC2)o1`, the inhibition is 2.72% (inactive). Then `CS(=O)(=O)Nc1cccc(C2=NN(C(=O)c3cccc(F)c3)C(c3cccs3)C2)c1` (stereo not given), with 5.49% (inactive). Under `O=C(NCCCN1CCOCC1)c1ccccc1NS(=O)(=O)c1ccc(Br)cc1` stands 0.43% (inactive); under `COC[C@@H]1NS(=O)(=O)c2ccc(Br)cc2O[C@H]1c1ccccc1`, -2.58% (inactive); under `COC(=O)c1c(-c2ccsc2)oc2ccc(-c3cc(OC)c(OC)c(OC)c3)cc12`, 27.6% (active). Then `c1ccc2c(c1)CSc1sccc1C2=C1CCNCC1`, with 4.51% (inactive); and `CCn1c(=N)c(C(=O)NCCCOC)cc2c(=O)n3cccc(C)c3nc21`, with 661% [above what the read-out allows, likely interference] (active); and `Cc1ccc(C2CCN(C(=S)Nc3cccc(Cl)c3)C2)cc1` (stereo not given), with -1.23% (inactive).

For the molecule `COc1cc2sc(C)nc2cc1C`, the inhibition is 4.23% (inactive). Then `O=C(O)c1[nH]c2ccccc2c1C(c1cccc(O)c1)c1c(C(=O)O)[nH]c2ccccc12`, with 0.61% (inactive); and `COc1ccc(C2CC(c3cccs3)=NN2C(=O)COC(=O)c2cc3ccccc3cc2O)cc1OC` (stereo not given), with -0.95% (inactive); and `Cc1c(Cc2ccccc2)c(=O)oc2cc(OCC(N)=O)ccc12`, with 65.5% (active).

As for `COCc1cc(=O)[nH]c2cc(NC(=O)C(F)(F)F)c(C)cc12`, the inhibition was 31.5% (active). Under `NS(=O)(=O)c1ccc(CCNC(=O)CNC(=O)Cc2ccccc2)cc1` stands 4.09% (inactive); under `COc1cccc(C2CC(c3ccccc3)=NN2S(=O)(=O)c2ccccc2)c1OC` (stereo not given), 0.19% (inactive); under `O=C(O/N=C(/c1ccccc1)c1ccncc1)c1ccccc1[N+](=O)[O-]`, 2.83% (inactive). Under `CCC(=O)Nc1ccc(-c2ccc(N3CCCCC3)nn2)cc1` stands 4.9% (inactive); under `O=C(NCCN1CCOCC1)c1cc(Sc2cccc(Cl)c2)nc2ccccc12`, -0.13% (inactive). Then `CCCCCCCCCCCCN1[C@@H](CC(C)=O)c2cc(F)cc(F)c2S1(=O)=O`, with -2.16% (inactive). Take `COc1ccc(-c2cc3ccc(OCc4nn[nH]n4)cc3oc2=O)cc1`: the inhibition was 734% [above what the read-out allows, likely interference] (active). Under `O=C(COc1ccc(-c2ccccc2)cc1)NN=C1CCCC1` stands 4.25% (inactive); under `CSc1cccc(NC(=S)N(C(C)C)C(C)c2ccccn2)c1` (stereo not given), 0.95% (inactive); under `Cc1ccc(F)c(S(=O)(=O)NC(=O)C2(C)CCN2C(=O)c2ccco2)c1` (stereo not given), -2.4% (inactive). On to `O=C1c2ccccc2C(=O)C1c1ccccc1`, for which the inhibition is 4.16% (inactive).

Regarding `COc1ccc(C2CC(c3ccc(Cl)cc3Cl)Nc3nc(N)nn32)cc1OC` (stereo not given), the inhibition was 0.41% (inactive).

Turning to `Cc1ccc(NN=C2C(=O)OC(C)(C)OC2=O)c(C)c1`, the inhibition was -7.26% (inactive). As to `CN=C1C=C/C(=N/N=c2\ccn(O)cc2C)C=C1C`, the inhibition was -28.4% (inactive). Then `CCN(CC)CCCNC(=O)COc1ccc2oc3c(c2c1)CCCC3`, with 0.55% (inactive); and `CC1(C(=O)NCC2CCOCC2)Cc2c(-c3cccc(C(N)=O)c3)ccnc2O1` (stereo not given), with -0.46% (inactive). Under `O=C1NC(c2cccc(Cl)c2)Nc2ccccc21` (stereo not given) stands 30.3% (active); under `COc1cc(C(=O)NCc2nnc(SCC(=O)Nc3nc4ccc(C)cc4s3)o2)cc(OC)c1OC`, 1.7% (inactive). Under `CCC(C)(C)NC(=O)CN(C(=O)CCC(=O)Nc1cc(C)ccn1)c1ccc2c(c1)OCCO2` stands -0.12% (inactive); under `Cc1nc(C(=O)NCc2ccccc2)sc1C1(C)CC(c2cccnc2)=NO1` (stereo not given), -0.93% (inactive). Regarding `CCSc1nc2sc3c(c2c(=O)n1-c1ccc(C)cc1)CCN(C)C3`, the inhibition is 0.45% (inactive). Then `O=C(CCN1C(=O)[C@@H]2Cc3ccccc3CN2C1=O)NCCc1ccccc1`, with -6.76% (inactive). As for `Cc1nc2scc(-c3cccs3)c2c(=O)n1N`, the inhibition is -0.89% (inactive). As to `COc1ccc(-c2c(C(C)=O)c(C)nc3sc4c(=O)n(-c5ccc(C)cc5)nnc4c23)cc1`, the inhibition is 3.94% (inactive). Under `Cc1cc(NC(=O)CCN2CCN(Cc3ccccc3)CC2)ccc1Br` stands 0.67% (inactive). Under `O=C1C2C3C=CC(C3)C2C(=O)N1c1ncc([N+](=O)[O-])s1` (stereo not given) stands 0.42% (inactive). Then `COc1cc(OC)c(C2=NOC(C(=O)Nc3c(C)n(C)n(-c4ccccc4)c3=O)C2)cc1Cl` (stereo not given), with -0.74% (inactive); and `CCCCCCN1C[C@H](O)[C@@H](n2cc(C3CC3)nn2)C[C@@H]1c1ccc(Cl)cc1`, with 0.57% (inactive); and `O=C(Nc1cccc2ccccc12)NC1CC1`, with 9.02% (inactive).

For the molecule `CC(C)(C)OC(=O)NNc1c2ccccc2nc2ccccc12`, the inhibition was 74.1% (active).

Regarding `COCCCNC(=S)N(CCN(C)C)Cc1cc2cc3c(cc2[nH]c1=O)OCCO3`, the inhibition was 28.8% (active). Turning to `CN(C)c1ccc(C2Nc3ccccc3C(=O)N2NS(=O)(=O)c2ccccc2)cc1` (stereo not given), the inhibition was -0.05% (inactive). Under `CCc1ccc(OCC(=O)OCC(=O)c2c(N)n(C)c(=O)n(C)c2=O)cc1` stands 3.53% (inactive). Under `CC1(C(=O)NCc2cccc3ccccc23)CCN1Cc1ccc(-c2ccccc2)o1` (stereo not given) stands 2.7% (inactive). Then `CCOc1cc(C2C(C(=O)OC)=CN(C3CCCC3)C=C2C(=O)OC)cc(Br)c1O`, with 9.72% (inactive). `Cn1c(=O)n(C)c(=O)n(CC(=O)N2CCCCC2)c1=O`: the inhibition is -2.14% (inactive). In the case of `CC(=O)Oc1cc2c(C(=O)NCCN3CCOCC3)c(C)oc2c2ccccc12`, the inhibition was 0.36% (inactive).

As to `Cc1ccc(S(=O)(=O)N2CCN(C(=O)c3ccc(-n4cncn4)c([N+](=O)[O-])c3)CC2)cc1`, the inhibition is -0.25% (inactive). Then `CC(=O)Nc1cccc(-c2ccnc3c2CC(C)(C(=O)NCc2ccco2)O3)c1` (stereo not given), with -0.36% (inactive); and `CCOC(=O)N1CCC(NC(=O)Cc2cn(C)c3ccccc23)CC1`, with 11% (inactive). For `CC12CN3CCN(CC(C3)/C1=N\NC(=O)c1ccccc1N)C2`, the inhibition is 1.1% (inactive). Under `CC(C)C(=O)N1CCN(c2nc(-c3ccccc3)c3c(c2C#N)CC(C)(C)OC3)CC1` stands 18.4% (inactive); under `CCc1ccc(Oc2coc3cc(OC(=O)c4cc5ccccc5oc4=O)ccc3c2=O)cc1`, 13.1% (inactive); under `COCCn1c(=O)[nH]c2cc(C(=O)NCc3cccnc3)ccc2c1=O`, 12.2% (inactive). Then `Cc1ccc(-n2c(=O)c(C#N)cc3c(=O)n4ccccc4nc32)cc1C`, with 67% (active); and `CCCc1nc2oc3c(OCC)ncnc3c2c2c1COC(C)(C)C2`, with -1.08% (inactive); and `c1ccc2c(-c3nn4nnnc4c4ccccc34)cccc2c1`, with 1.01% (inactive). With `O=C(NCc1ccco1)c1cccc(-c2ccc3nncn3c2)c1`, the inhibition was -0.68% (inactive). Regarding `CC(C)C(C(=O)NC1CCCCC1)N(CC1CCCO1)C(=O)CNS(=O)(=O)c1ccc(F)cc1` (stereo not given), the inhibition is -0.74% (inactive).

Regarding `CCCN(CC(=O)Nc1ccccc1C)C(=O)c1ccc(OCC(=O)N2CCOCC2)c(OCC)c1`, the inhibition was -1.46% (inactive). Under `CCCCC(=O)Nc1ccc2c(c1)C(=O)NC2=O` stands 42.1% (active). Under `CC1CCCCN1CCCNC(=O)Cn1ncc2c([nH]c3ccccc32)c1=O` (stereo not given) stands 12% (inactive); under `Cc1nn(-c2ccccc2)nc1C(=O)OCC(=O)N1CCCCC1C` (stereo not given), 31.5% (active). Under `COc1ccc(-c2ccc(CCC(=O)O)n2NC(=O)c2ccc(C(C)(C)C)cc2)cc1` stands 3.01% (inactive); under `CN(C(=O)COc1nnc(-c2cccs2)c(-c2cccs2)n1)c1ccccc1`, 3.91% (inactive). `Nn1c(SCC(=O)Nc2nccs2)nncc1=O`: the inhibition is -1.98% (inactive).

Take `COc1cc(/C=C/C(=O)O)cc(S(=O)(=O)Nc2ccccc2SC)c1OC`: the inhibition was -0.58% (inactive). Regarding `c1ccc2cc(CCCc3cc4ccccc4cn3)ncc2c1`, the inhibition is 5.36% (inactive).

Turning to `Cc1cc(NC(C)C)n2c(nc3ccccc32)c1C#N`, the inhibition was 41.7% (active). Take `C#Cc1cc(N2CCN(C(=O)c3ccoc3)CC2)n2nc(-c3cccc(Cl)c3)cc2n1`: the inhibition is 51.1% (active). Under `COc1ccccc1NC(=O)COC(=O)COc1ccccc1F` stands -0.62% (inactive); under `O=C(Nc1nnc(C2=COCCO2)o1)c1ccc([N+](=O)[O-])s1`, -5.53% (inactive).

In the case of `COc1cc(/C=C/c2ccc(/C=C/c3cc(OC)c(OC)c(OC)c3)cc2)cc(OC)c1OC`, the inhibition was 50.4% (active).

`CCc1ccc(NC(=O)CCNS(=O)(=O)c2cccs2)cc1`: the inhibition is -1.53% (inactive). Then `CCCN1C2=C(C(=O)CCC2)C(c2ccc(O)c(Br)c2)C2=C1CCCC2=O`, with -1.2% (inactive); and `N#Cc1c(-c2ccccc2)c(-c2ccccc2)n[nH]c1=O`, with -6.25% (inactive). Then `CC1(C(=O)Nc2cccc3c2CCCC3)CCN1C(=O)CCc1ccc(Cl)cc1Cl` (stereo not given), with 0% (inactive). As for `CCCCOc1ccc(-c2nnc(-c3ccco3)o2)cc1`, the inhibition was 46.1% (active).
